Laboratory results from PubChem BioAssay (Tox21).
Inconclusive results are not listed. Activity calls are given as the source filed them. Unless noted, calls come from the whole dose curve.

What was measured:
[1] = Nuclear factor erythroid 2-related factor 2/antioxidant responsive element (Nrf2/ARE) small molecule agonists: qHTS cell viability counter screen in human keratinocytes (AID 1919968; active = well fitted curve in the direction sought with a large enough effect in the repeat runs; an effect the other way counts as inactive or inconclusive; note: nearly all actives have a fitted effect of over 55% in size)
Procedure, shortened: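 After a 5 h attachment period, ARE-reporter keratinocytes were dosed with compounds in DMSO and then cultured 23 h at 37 C. Cell viability came from CellTiter-Fluor signal read after a further 1 h.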

[2] = Nuclear factor erythroid 2-related factor 2/antioxidant responsive element (Nrf2/ARE) small molecule agonists: luciferase reporter gene qHTS assay in human keratinocytes (AID 1919969); note: nearly all actives have a fitted effect of over 35% in size
[3] = molecular target: Gonadotropin-releasing hormone receptor (Homo sapiens) (UniProt P30968); assay: Human gonadotropin-releasing hormone receptor (GnRHR) small molecule agonists, calcium flux assay in GnRHR-HEK293 cells (AID 1920063); note: nearly all actives have a fitted effect of over 35% in size
Gonadotropin-releasing hormone receptor (Homo sapiens), sequence (P30968 whole entry, looked up): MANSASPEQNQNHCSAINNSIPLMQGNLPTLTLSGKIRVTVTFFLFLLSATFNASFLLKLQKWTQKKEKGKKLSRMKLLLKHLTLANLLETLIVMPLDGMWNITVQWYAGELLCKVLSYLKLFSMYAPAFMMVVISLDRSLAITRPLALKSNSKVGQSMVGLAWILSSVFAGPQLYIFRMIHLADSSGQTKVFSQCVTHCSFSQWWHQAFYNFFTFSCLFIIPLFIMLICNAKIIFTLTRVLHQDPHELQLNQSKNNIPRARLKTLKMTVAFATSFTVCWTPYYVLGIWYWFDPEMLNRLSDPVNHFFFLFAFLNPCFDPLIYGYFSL
Procedure, shortened: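 We seeded human GnRHR-expressing HEK293 cells for 18 hours, loaded them with calcium dye for an hour at 37 C, added test compounds, and recorded fluorescence intensity kinetically for three minutes.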

[4] = molecular target: KiSS-1 receptor (Homo sapiens) (UniProt Q969F8); assay: Human kisspeptin (KISS1R) small molecule agonists, calcium flux assay in KISS1R-HEK293 cells (AID 1920064; active = well fitted curve in the direction sought with a large enough effect in the repeat runs; an effect the other way counts as inactive or inconclusive)
KiSS-1 receptor (Homo sapiens), sequence (Q969F8 whole entry, looked up): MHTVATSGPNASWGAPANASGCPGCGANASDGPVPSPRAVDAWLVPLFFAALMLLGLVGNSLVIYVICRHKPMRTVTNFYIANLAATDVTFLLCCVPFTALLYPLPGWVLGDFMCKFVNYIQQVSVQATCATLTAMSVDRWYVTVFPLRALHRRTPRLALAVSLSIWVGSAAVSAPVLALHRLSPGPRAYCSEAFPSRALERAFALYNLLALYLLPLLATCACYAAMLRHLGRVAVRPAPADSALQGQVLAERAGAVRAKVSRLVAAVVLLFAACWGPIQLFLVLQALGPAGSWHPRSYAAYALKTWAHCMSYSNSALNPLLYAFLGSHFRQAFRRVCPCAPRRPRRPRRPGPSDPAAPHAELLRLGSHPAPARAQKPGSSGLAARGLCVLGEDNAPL
Procedure, shortened: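 Kinetic calcium assay, 1 s sampling over 3 min at Ex/Em 480/540, in HEK293 cells engineered with human KISS1R; compounds delivered in DMSO after 1 h dye loading.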

[5] = G protein-coupled receptor (GPCR) small molecule agonists, calcium flux assay: HEK293 wild type cell line counter screen (AID 1920065)
Procedure, shortened: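 Calcium-sensitive dye, loaded 1 h at 37 C into cells cultured 18 h, reports compound-evoked calcium release as fluorescence (Ex/Em 480/540), measured over 3 min. Agonist mode; 15-point titrations, triplicate.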

[6] = p53 small molecule agonists, cell-based qHTS assay with human liver microsomes (AID 1963577);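 note: p53 response element beta-lactamase reporter cells with liver microsomes plus NADPH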
Procedure, shortened: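 With metabolic activation: human liver microsomes (0.5 mg/mL final) plus NADPH (0.5 mg/mL final) added alongside compounds to p53RE-bla cells; 16 h 37 C exposure; beta-lactamase read by LiveBLAzer fluorescence.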

[7] = p53 small molecule agonists, cell-based qHTS assay with rat liver microsomes (AID 1963578)
Procedure, shortened: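 Metabolic activation by rat liver microsomes and NADPH, each 0.5 mg/mL final, added right after compounds to p53RE-bla reporter cells (4,000/well, plated 5 h earlier). 16 h at 37 C, then LiveBLAzer substrate for 2 h at room temperature in the dark; fluorescence read-out.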

[8] = p53 small molecule agonists, cell-based qHTS assay with human liver microsomes: qHTS cell viability counter screen (AID 1963579); note: nearly all actives have a fitted effect of over 45% in size
Procedure, shortened: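 Metabolic activation used human liver microsomes and NADPH, both 0.5 mg/mL final, over 16 hours at 37 C on p53RE-bla cells (4,000/well). Cytotoxicity measured by CellTiter-Glo luminescence, 30 min at room temperature.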

[9] = p53 small molecule agonists, cell-based qHTS assay with rat liver microsomes: qHTS cell viability counter screen (AID 1963580); note: nearly all actives have a fitted effect of over 45% in size
Procedure, shortened: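 Intracellular ATP, by CellTiter-Glo luminescence, defines viability. HCT-116 p53RE-bla cells, 4,000 per well, were compound-treated in the presence of rat liver microsomes and NADPH for 16 h at 37 C.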

[10] = p53 small molecule agonists, cell-based qHTS assay: qHTS cell viability counter screen (AID 1963581); note: nearly all actives have a fitted effect of over 45% in size
Procedure, shortened: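 Following 5 h attachment, HCT-116 p53RE-bla cells took up compound for 16 h at 37 C; the reporter was read with B/G FRET substrate (2 h RT), and viability then via CellTiter-Glo ATP luminescence.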

[11] = p53 small molecule agonists, cell-based qHTS assay (AID 1963582; active = well fitted activation curve with a large enough effect in the signal ratio in the repeat runs, not every such curve was filed as active; the % refers to the signal ratio)
Procedure, shortened: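 In this cell-based concentration-response screen, a p53 response element drives beta-lactamase; cells received DMSO-borne compounds after 5 h culture and were incubated a further 16 h before FRET substrate development.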

[12] = molecular target: 5-hydroxytryptamine receptor 2A (Homo sapiens) (UniProt P28223); assay: 5-hydroxytryptamine receptor 2A (HTR2A) small molecule antagonists, cell-based qHTS assay (AID 1963586); note: nearly all actives have a fitted effect of over 45% in size
5-hydroxytryptamine receptor 2A (Homo sapiens), sequence (P28223 whole entry, looked up): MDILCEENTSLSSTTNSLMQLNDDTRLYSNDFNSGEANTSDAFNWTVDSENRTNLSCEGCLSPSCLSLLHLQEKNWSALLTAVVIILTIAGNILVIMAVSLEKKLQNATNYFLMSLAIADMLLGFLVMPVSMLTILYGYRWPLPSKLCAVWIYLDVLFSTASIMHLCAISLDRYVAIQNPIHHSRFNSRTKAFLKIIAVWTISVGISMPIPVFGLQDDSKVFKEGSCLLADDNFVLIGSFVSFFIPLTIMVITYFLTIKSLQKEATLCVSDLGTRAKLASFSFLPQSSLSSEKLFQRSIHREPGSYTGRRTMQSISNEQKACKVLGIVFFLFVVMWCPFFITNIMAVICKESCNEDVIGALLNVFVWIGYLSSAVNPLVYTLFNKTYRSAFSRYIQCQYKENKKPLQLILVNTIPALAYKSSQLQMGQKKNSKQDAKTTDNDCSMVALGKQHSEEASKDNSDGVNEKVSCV
Procedure, shortened: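 Antagonist-mode intracellular calcium assay: DOI (4 nM) added after 5 min compound pre-incubation at room temperature to dye-loaded HTR2A-CHO cells. Fluorescence followed for 3 min, sampled every second.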

[13] = molecular target: 5-hydroxytryptamine receptor 2A (Homo sapiens) (UniProt P28223); assay: 5-hydroxytryptamine receptor 2A (HTR2A) small molecule agonists, cell-based qHTS assay (AID 1963587); note: nearly all actives have a fitted effect of over 30% in size
Procedure, shortened: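 Kinetic calcium-flux fluorescence (2 min, 1 sec intervals) after compound addition in agonist mode. HTR2A-CHO cells were cultured 18 h, then dye-loaded 1 h at 37 C.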

[14] = molecular target: Muscarinic acetylcholine receptor M1 (Homo sapiens) (UniProt P11229); assay: Cholinergic receptor muscarinic 1 (CHRM1) small molecule antagonists, cell-based qHTS assay (AID 1963588); note: nearly all actives have a fitted effect of over 40% in size
Muscarinic acetylcholine receptor M1 (Homo sapiens), sequence (P11229 whole entry, looked up): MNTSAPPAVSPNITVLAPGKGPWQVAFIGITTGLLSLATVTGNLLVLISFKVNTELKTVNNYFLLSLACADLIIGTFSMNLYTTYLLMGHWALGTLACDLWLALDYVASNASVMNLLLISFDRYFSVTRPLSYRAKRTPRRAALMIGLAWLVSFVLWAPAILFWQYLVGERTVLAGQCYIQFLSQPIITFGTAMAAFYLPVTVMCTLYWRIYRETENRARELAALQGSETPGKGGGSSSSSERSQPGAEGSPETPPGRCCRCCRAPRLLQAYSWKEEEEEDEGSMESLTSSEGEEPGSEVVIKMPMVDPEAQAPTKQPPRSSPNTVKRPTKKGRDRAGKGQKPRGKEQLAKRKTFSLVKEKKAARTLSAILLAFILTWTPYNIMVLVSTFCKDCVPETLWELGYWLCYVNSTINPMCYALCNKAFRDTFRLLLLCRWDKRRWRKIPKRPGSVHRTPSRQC
Procedure, shortened: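 CHRM1-CHO calcium-flux assay, antagonist mode. Cells were seeded 18 h, dye-loaded 1 h at 37 C and given compound for 5 min at RT, then acetylcholine was added at 50nM. FDSS fluorescence was read 3 min; 15 concentrations, three runs.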

[15] = molecular target: Muscarinic acetylcholine receptor M1 (Homo sapiens) (UniProt P11229); assay: Cholinergic receptor muscarinic 1 (CHRM1) small molecule agonists, cell-based qHTS assay (AID 1963589); note: nearly all actives have a fitted effect of over 35% in size
Procedure, shortened: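 Measures agonist-induced intracellular calcium rise. Stable human CHRM1 CHO line, 1 h dye load at 37 C, compounds from DMSO, kinetic fluorescence read.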

[16] = cAMP Responsive Elements (CRE) small molecule agonists, cell-based qHTS assay (AID 1963590)
Procedure, shortened: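 A CRE-responsive beta-lactamase reporter in HEK 293T cells was used. Treatment ran 3 h at 37 C; detection used LiveBLAzer B/G FRET substrate for 2 h at room temperature.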

[17] = molecular target: Beta-2 adrenergic receptor (Homo sapiens) (UniProt P07550); assay: Adrenergic beta2 receptor (ADRB2) small molecule antagonists, cell-based qHTS assay (AID 1963592); note: series mostly up to about 92 µM; nearly all actives have a fitted effect of over 50% in size
Beta-2 adrenergic receptor (Homo sapiens), sequence (P07550 whole entry, looked up): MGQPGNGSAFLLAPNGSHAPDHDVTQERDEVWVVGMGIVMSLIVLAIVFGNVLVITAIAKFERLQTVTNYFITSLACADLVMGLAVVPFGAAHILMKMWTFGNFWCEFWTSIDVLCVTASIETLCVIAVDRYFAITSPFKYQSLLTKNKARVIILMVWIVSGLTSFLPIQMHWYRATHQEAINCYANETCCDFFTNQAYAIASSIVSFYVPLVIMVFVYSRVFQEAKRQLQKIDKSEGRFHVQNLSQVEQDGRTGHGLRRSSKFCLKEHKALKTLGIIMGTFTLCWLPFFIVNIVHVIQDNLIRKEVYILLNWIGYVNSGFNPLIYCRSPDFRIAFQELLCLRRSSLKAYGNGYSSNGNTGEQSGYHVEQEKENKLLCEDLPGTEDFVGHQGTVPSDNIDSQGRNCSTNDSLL
Procedure, shortened: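 Cells (CHO, stable ADRB2 overexpression) incubated 18-20hr at 37C; compounds added from DMSO; agonist mix (1nM isoproterenol, 100uM IBMX, 25uM Ro-20-1724) added; 0.5hr RT; d2-cAMP and anti-cAMP-cryptate added; 1hr RT; 665/615 nm read.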

[18] = molecular target: D(2) dopamine receptor (Homo sapiens) (UniProt P14416); assay: Dopamine D2 receptor (DRD2) small molecule agonists, cell-based qHTS assay (AID 1963594); note: nearly all actives have a fitted effect of over 35% in size
D(2) dopamine receptor (Homo sapiens), sequence (P14416 whole entry, looked up): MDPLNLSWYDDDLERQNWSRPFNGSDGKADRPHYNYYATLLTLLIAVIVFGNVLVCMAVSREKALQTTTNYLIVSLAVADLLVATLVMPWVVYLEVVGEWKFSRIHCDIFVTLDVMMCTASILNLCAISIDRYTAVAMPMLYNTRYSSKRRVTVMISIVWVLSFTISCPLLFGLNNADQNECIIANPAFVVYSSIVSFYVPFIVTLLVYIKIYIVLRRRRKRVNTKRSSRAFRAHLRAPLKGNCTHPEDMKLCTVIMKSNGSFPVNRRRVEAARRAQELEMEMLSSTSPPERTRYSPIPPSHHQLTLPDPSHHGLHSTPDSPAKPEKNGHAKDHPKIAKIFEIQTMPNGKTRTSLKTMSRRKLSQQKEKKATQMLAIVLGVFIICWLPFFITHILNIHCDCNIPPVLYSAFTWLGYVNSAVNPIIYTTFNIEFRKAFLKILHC
Procedure, shortened: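 cAMP accumulation in DRD2-HEK293 cells measured by HTRF after 1 h detection; compounds added 10 min before NKH477 (200nM […]) forskolin-analogue stimulation, 30 min at room temperature, with Ro20-1724 present at 0.1 mM final.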

[19] = molecular target: D(2) dopamine receptor (Homo sapiens) (UniProt P14416); assay: Dopamine D2 receptor (DRD2) small molecule antagonists, cell-based qHTS assay (AID 1963595; active = well fitted inhibition curve with a large enough effect in the signal ratio in the repeat runs, with a control signal flat; the % refers to the signal ratio)
Procedure, shortened: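 HEK293 cells stably expressing DRD2, preincubated with 0.1 mM Ro20-1724 and compounds 10 min, were stimulated with 200 nM NKH477 plus 12 nM quinpirole for 30 min at room temperature; cAMP measured by HTRF (665/620 nm).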

[20] = cAMP Responsive Elements (CRE) small molecule antagonists, cell-based qHTS assay (AID 1963591; active = well fitted inhibition curve with a large enough effect in the signal ratio in the repeat runs, not every such curve was filed as active; the % refers to the signal ratio)
Procedure, shortened: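 HEK293T cells carrying a CRE-driven beta-lactamase reporter receive compound and NKH477 (0.25 uM final) for 3 h. Fluorescence from LiveBLAzer B/G FRET substrate is read after 2 h at room temperature.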

Measured: Potency

Cc1cc(C)c(C)c(O)c1
not listed: [20]
inactive: all other assays above

CCCOCCOCCO
not listed: [20]
inactive: all other assays above

C=CCOC(=O)CCCCCC
not listed: [20]
inactive: all other assays above

N#[N+]c1ccc2c(S(=O)(=O)[O-])cccc2c1O
not listed: [17]
inactive: all other assays above

CC(C)C(=O)c1c(C(C)C)nn2ccccc12
not listed: [17]
inactive: all other assays above

C1CCCCC1
not listed: [17]
inactive: all other assays above

COc1cccc(Br)c1
not listed: [16] | [19]
inactive: all other assays above

CCOC(/C=C(\C)CCC=C(C)C)OCC
not listed: [16] | [18]
inactive: all other assays above
